From PubChem
The entries come from a sample that favours hits as a whole.
IDE exosite FP = displaces the probe from the exo-site of human IDE. P14735. purified IDE, FL-6b probe fluorescence polarization; stronger effect = lower value. z-score at 20 µM. 6.3% of 17,000 active. AID 1259349;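 active = z-score of -3 or lower, meaning strong loss of probe binding signal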;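 also: His-tagged human IDE residues 42-1019 made in E. coli with 30 nM FL-6b probe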
Starred values were filed as active, the others as inactive.

Screening O=C(CC1CC1)N1CC(=O)N2[C@H](CO)[C@@H](c3ccc(C#Cc4ccccc4)cc3)[C@@H]2C1 returned IDE exosite FP -7.7*.
`CO[C@@H](C(=O)N(C)C[C@H]1OCc2ccccc2-c2ccccc2C(=O)N([C@@H](C)CO)C[C@@H]1C)c1ccccc1` gave IDE exosite FP -1.
Screening Cc1cccc(-c2ccc([C@@H]3[C@H]4CN(C(=O)c5cnccn5)CC(=O)N4[C@H]3CO)cc2)c1 returned IDE exosite FP -16*.
COCC(=O)N1CCCCN2[C@@H](CO)[C@@H](c3ccc(-c4cccc(C)c4)cc3)[C@@H]2C1 was read as IDE exosite FP -6.7*.
`Cc1cccc(-c2ccc([C@H]3[C@H]4CN(C(=O)c5cnccn5)CC(=O)N4[C@H]3CO)cc2)c1` gave IDE exosite FP -5.4*.
For O=C(c1ccccn1)N1CC(=O)N2[C@H](C1)[C@H](c1ccc(-c3cccc(F)c3)cc1)[C@@H]2CO the results were IDE exosite FP 3.1.
`O=C(Cc1ccccc1)N1CC(=O)N2[C@H](CO)[C@@H](c3ccc(C4=CCCC4)cc3)[C@@H]2C1` gave IDE exosite FP 1.7.
For O=S(=O)(c1ccccc1F)N1CCCCN2[C@H](C1)[C@H](c1ccc(-c3ccccc3)cc1)[C@@H]2CO the results were IDE exosite FP 0.64.
CCCC(=O)N1CC2(C1)CN(Cc1ccccc1F)[C@@H](CO)c1c2c2ccc(OC)cc2n1C was read as IDE exosite FP -0.33.
`O=C(NC1CCCC1)N1CCCCN2[C@H](CO)[C@H](c3ccc(-c4ccccc4)cc3)[C@@H]2C1` gave IDE exosite FP -0.47.
Screening CCCC(=O)N1CC2(C1)CN(CC1CC1)[C@@H](CO)c1[nH]c3cc(OC)ccc3c12 returned IDE exosite FP -1.3.
CCC(=O)N1CC(=O)N2[C@@H](CO)[C@@H](c3ccc(C#CC4CCCCC4)cc3)[C@@H]2C1 was read as IDE exosite FP 2.
Screening CC(=O)N1CC(=O)N2[C@H](CO)[C@@H](c3ccc(-c4ccc(C#N)cc4)cc3)[C@H]2C1 returned IDE exosite FP -0.31.
Screening CC(C)NC(=O)N1CCCCN2[C@H](CO)[C@@H](c3ccc(C#Cc4ccccc4F)cc3)[C@H]2C1 returned IDE exosite FP -10*.
`COCCNC(=O)C[C@H]1CC[C@H]2[C@@H](COC[C@@H](O)CN2S(=O)(=O)c2ccccc2F)O1` gave IDE exosite FP -0.22.
`O=C(Nc1ccc2c(c1)[C@@H]1C[C@@H](CC(=O)N3CCOCC3)O[C@@H](CO)[C@@H]1O2)Nc1ccccc1F` gave IDE exosite FP -1.4.
`Cc1ccc(-c2ccc([C@@H]3[C@H](CO)N4C(=O)CN(C(=O)c5ccccc5)C[C@@H]34)cc2)cc1` gave IDE exosite FP 1.6.
`O=C(NCCN1CCCC1)[C@@H]1[C@@H](CO)[C@@H]2Cn3c(cccc3=O)[C@@H]2N1Cc1ccccn1` gave IDE exosite FP 0.76.
For C[C@@H]1CN([C@@H](C)CO)C(=O)c2c(c3ccccc3n2C)-c2ccccc2CO[C@H]1CN(C)C(=O)NC1CCCCC1 the results were IDE exosite FP 0.61.
Cc1ccccc1-c1ccc([C@H]2[C@@H](CO)N3CCCCN(C(=O)Nc4ccccc4)C[C@H]23)cc1 was read as IDE exosite FP -8.8*.
`COc1cccc(C#Cc2ccc([C@H]3[C@@H](CO)N(C(=O)C4CCCCC4)[C@H]3C#N)cc2)c1` gave IDE exosite FP 6.2.
Screening O=C(c1ccc(F)cc1)N1C[C@@H]2N[C@H](C1)C2c1ccc(-c2cncnc2)cc1 (some centres not stated) returned IDE exosite FP 3.3.
C/C=C/c1ccc(C2[C@@H]3CN(S(=O)(=O)c4cccc(OC)c4)C[C@H]2N3)cc1 (some centres not stated) was read as IDE exosite FP 0.72.
O=C(c1ccccc1)N1CC(=O)N2[C@H](CO)[C@@H](c3ccc(/C=C/c4ccccc4)cc3)[C@@H]2C1 was read as IDE exosite FP -1.6.
For CCCNC(=O)N1[C@H](CO)[C@@H](c2ccccc2)C12CN(C(=O)C1CCCCC1)C2 the results were IDE exosite FP -0.12.
`COc1ccc(-c2ccc([C@@H]3[C@@H](CO)N4C(=O)CN(C(=O)C5CCOCC5)C[C@H]34)cc2)cc1` gave IDE exosite FP 1.6.
Screening COc1ccc2c3c([nH]c2c1)[C@H](CO)N(Cc1ccc(F)cc1)CC31CN(C)C1 returned IDE exosite FP -1.1.
For COc1ccc(C#Cc2ccc([C@H]3[C@H]4CN(C(C)=O)CC(=O)N4[C@H]3CO)cc2)cc1 the results were IDE exosite FP 2.7.
`O=C(CC1CC1)N1CC(=O)N2[C@H](C1)[C@@H](c1ccc(C#Cc3ccccc3)cc1)[C@@H]2CO` gave IDE exosite FP -8.5*.
CCc1csc(N2[C@H](C#N)[C@H](c3ccc(C4=CCCC4)cc3)[C@H]2CO)n1 was read as IDE exosite FP 0.018.
For O=C(Cc1ccccc1)N1CC(=O)N2[C@H](C1)[C@H](c1ccc(C3=CCCC3)cc1)[C@@H]2CO the results were IDE exosite FP 0.16.
For C[C@@H]1CN([C@@H](C)CO)C(=O)c2c(c3ccccc3n2C)-c2ccccc2CO[C@@H]1CN(C)C(=O)Nc1ccc2c(c1)OCO2 the results were IDE exosite FP 0.76.
